Hsp70 activator – Hsp70 transcriptional activation, primary screen; HeLa Hsp70 promoter luciferase reporter, luminescence; scaled: vehicle 0, proteasome-inhibitor control 100%; activation, % at 10 µM; 200,000 compounds, 0.04% hits; AID 1203;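 active = activation above the mean across all tested compounds plus 3 SD, cutoff set per campaign, cut at about 5.5% in these data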
GalR3 antag – antagonists of human GalR3. O60755. HEK293 GalR3-CNG cAMP membrane potential fluorescence; galR3 body fused to GalR1 C-terminus. inhibition, % at 3 µM. 360,000 compounds, 0.44% hits;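 active = inhibition above the screen-wide average plus 3 SD, cut at about 13% in these data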;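 also: forskolin and galanin both at EC90 stimulate the cells; cAMP rise reported by CNG channel membrane potential dye signal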
Target sequence (O60755 1-299 limits assumed): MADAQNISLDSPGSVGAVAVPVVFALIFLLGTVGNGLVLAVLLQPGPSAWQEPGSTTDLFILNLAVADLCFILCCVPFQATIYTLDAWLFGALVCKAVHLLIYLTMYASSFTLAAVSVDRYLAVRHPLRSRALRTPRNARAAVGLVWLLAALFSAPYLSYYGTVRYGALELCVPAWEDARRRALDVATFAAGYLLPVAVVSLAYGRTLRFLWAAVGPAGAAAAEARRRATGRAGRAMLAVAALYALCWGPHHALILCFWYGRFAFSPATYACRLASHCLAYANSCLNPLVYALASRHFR
HIF act – HIF pathway transcriptional activation; U2OS HRE-luciferase reporter, luminescence; normalized: DMSO 0%, desferrioxamine 100%; activation, % at 7.5 µM (by protocol); 300,000 compounds, 0.32% hits; AID 1910;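 active = mean activation of at least 10% of the iron chelator positive control signal, with at least half of replicates also reaching 10%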
FXN GAA850 act – frataxin GAA850 promoter activation | 360,000 compounds, 0.56% hits | activation, % at 6 µM | HEK293 lucGAA850 FXN promoter luciferase reporter, 24 h; percent of 10 µM SAHA response;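 active = activation above the average of all compounds screened plus 3 SD, cutoff fixed separately per campaign, cut at about 7.5% in these data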
SMARCA2 activ – activators of SMARCA2 function; MG213 cells, MMTV-luciferase reporter, dexamethasone, overnight; activation, % at 9.1 µM; 370,000 compounds, 1% hits; AID 652017; in the data active = activation above about 7.8%
GalR3 conf – confirmation of human galanin receptor 3 antagonists; AID 652245; HEK293 GalR3 CNG cAMP biosensor, membrane potential fluorescence; galR3 fused to GalR1 carboxy tail; challenged with forskolin and galanin at EC90; shares compounds with GalR3 antag; 1,600 compounds, 59% hits; inhibition, % at 3 µM;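 active = inhibition above the primary screen's cutoff, the mean inhibition of all screened compounds plus 3 SD, cut at about 13% in these data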
HEK-CNG parental – parental cell agonism counter-screen for GalR3 antagonists. shares compounds with GalR3 antag. HEK293-CNG parental cells, cAMP membrane potential fluorescence; normalised: DMSO wells 0%, forskolin wells 100%. activation, % at 3 µM. 1,600 compounds, 10% hits. AID 652268; in the data active = activation above about 1.3%
Each line names hits and unclear results; the compound was inactive in the other large screens (follow-up assays come after a bar, where shown). Compounds with a hit are over-represented: about 2.2% of the library has one in this group of screens.

CCOc1cc(CNCC2CCCN2CC)cc(Cl)c1OC (stereo not given)	GalR3 antag 15 | GalR3 conf inactive | HEK-CNG parental inactive
COc1ccc(-c2c(C#N)c(N)nc3c2CCC3)cc1	none
COc1ccc(C(C(=O)N(C)C2CCCC2)N(Cc2ccc(F)cc2)C(=O)c2ccc3ccccc3c2)cc1OC (stereo not given)	none (no result: Hsp70 activator, GalR3 antag, HIF act, FXN GAA850 act)
COc1ccccc1OCC(=O)NCc1ccco1	none
COc1ccc(NC(=O)N(C)C[C@@H]2OCCCC[C@@H](C)Oc3ccc(NS(C)(=O)=O)cc3C(=O)N([C@H](C)CO)C[C@@H]2C)cc1	none (no result: Hsp70 activator, HIF act, FXN GAA850 act)
CCOC(=O)Cc1csc(NC(=O)c2cc(=O)c3ccccc3o2)n1	GalR3 antag 92 | GalR3 conf 90 | HEK-CNG parental inactive
COCCN(C(=O)COC(=O)CCS(=O)(=O)c1ccccc1)c1c(N)n(Cc2ccccc2)c(=O)[nH]c1=O	GalR3 antag 14 (no result: Hsp70 activator) | GalR3 conf inactive | HEK-CNG parental inactive
CC(C)c1csc(CN2CCC(CO)(Cc3cccc(F)c3)CC2)n1	GalR3 antag 13 | GalR3 conf inactive | HEK-CNG parental inactive
COC(=O)[C@H](Cc1ccccc1)N1CC(N2CCCC2)CS1(=O)=O (stereo not given in full)	none (no result: Hsp70 activator, HIF act, FXN GAA850 act)
COc1ccc(NC(=S)Nc2cc(C)ccn2)c(OC)c1	none
COc1ccc(NC(=O)COc2nc3ccccc3nc2N2CCOCC2)c(OC)c1	GalR3 antag 14 | GalR3 conf inactive | HEK-CNG parental inactive
Cc1cc(CN(C)C(=O)c2cc(COc3ccc4ncccc4c3)on2)on1	GalR3 antag 37 | GalR3 conf 69 | HEK-CNG parental inactive
COCC1CCCN(C(=O)c2cc(COc3ccc4ncccc4c3)on2)C1 (stereo not given)	GalR3 antag 100 (no result: Hsp70 activator) | GalR3 conf 125 | HEK-CNG parental inactive
CCC(O)C1CCN(C(=O)c2cc(COc3ccc4ncccc4c3)on2)CC1 (stereo not given)	GalR3 antag 101 | GalR3 conf 91 | HEK-CNG parental inactive
CCN1CC(=O)Nc2cc(S(=O)(=O)N3CCOCC3)ccc21	GalR3 antag 16 | GalR3 conf inactive | HEK-CNG parental inactive
Cc1sc2nc(SCC(=O)c3ccc(O)c(O)c3)n(C)c(=O)c2c1C	none (no result: Hsp70 activator, GalR3 antag, HIF act, FXN GAA850 act)
O=S1(=O)c2ccccc2-c2c(nnn2CC2CCCCC2)CN1C1CC1	none (no result: Hsp70 activator, GalR3 antag, HIF act, FXN GAA850 act)
CC(C)SCCCOc1ccc(C(C)(C)C)cc1	none (no result: GalR3 antag) | GalR3 conf inactive | HEK-CNG parental inactive
CCc1cccc(OCC(=O)Nc2ccc(C)c(S(=O)(=O)N3CCCCCC3)c2)c1	GalR3 antag 87 (no result: Hsp70 activator) | GalR3 conf 80 | HEK-CNG parental inactive
COC(=O)C1CN(Cc2cn(CCC3OCCO3)nn2)CCS(=O)(=O)N1Cc1ccc(Cl)cc1 (stereo not given)	none (no result: Hsp70 activator, GalR3 antag, HIF act, FXN GAA850 act)
Cc1ccc(NC(=O)COc2ccc(N(C)C(=O)C(C)(C)C)cc2)cc1S(=O)(=O)N1CCCCC1	GalR3 antag 93 (no result: Hsp70 activator, HIF act) | GalR3 conf 105 | HEK-CNG parental inactive
COc1ccc(CN2CCC(CO)(Cc3cccc(C(F)(F)F)c3)CC2)cc1Cn1cccn1	GalR3 antag 16 | GalR3 conf inactive | HEK-CNG parental 3.9
C=CC[C@H]1c2ccccc2[C@H]2N3N=Cc4ccccc4[C@H]3[C@H](CCCC)C(=O)N2N1C(=O)c1ccccc1	none (no result: Hsp70 activator, GalR3 antag, HIF act, FXN GAA850 act)
COC(=O)C1=C(C)N(C)C(=NCc2ccc(C(F)(F)F)cc2)NC1c1cccc(Cl)c1 (stereo not given)	none (no result: Hsp70 activator, HIF act, FXN GAA850 act)
O=C(CCc1nnc(CCCc2ccccc2)o1)NCC(F)(F)F	none
CCOc1ccc2[nH]c(SCC(=O)OC)c([N+](=O)[O-])c2c1	GalR3 antag 20 | GalR3 conf 17 | HEK-CNG parental inactive
COc1cccc(NC(=O)c2ccc3c(c2)N(C)CCS3)c1	none (no result: Hsp70 activator, GalR3 antag)
COc1ccccc1Nc1ccc(NC(=O)c2cccc([N+](=O)[O-])c2C)cc1	GalR3 antag 14 (no result: Hsp70 activator) | GalR3 conf inactive | HEK-CNG parental inactive
O=C(O)CCC1(c2ccccc2)NC(=O)NC1=O (stereo not given)	none (no result: Hsp70 activator)
COc1ccc(-n2c(SCC(=O)Nc3ccc4cn[nH]c4c3)nnc2-c2ccccc2)cc1	none (no result: Hsp70 activator, GalR3 antag, HIF act, FXN GAA850 act)
CCCC(=O)OC12CCCN(C1)/C(=C/c1cccc(N(C)C)c1)C2 (stereo not given)	none (no result: Hsp70 activator, GalR3 antag, HIF act, FXN GAA850 act)
CCCCCCn1c(-c2ccc(Cl)cc2Cl)csc1=Nc1ccccc1	none (no result: Hsp70 activator, GalR3 antag, HIF act, FXN GAA850 act)
COc1cccc(CNC(=O)[C@H]2CCCN2C(=O)[C@H]2CCCN2S(=O)(=O)c2cccc(C)c2)c1	none (no result: Hsp70 activator, HIF act, FXN GAA850 act)
CC(=O)Nc1ccc(OCC(=O)Nc2ccc(Cl)c(S(=O)(=O)N3CCOCC3)c2)cc1	GalR3 antag 31 (no result: Hsp70 activator, HIF act) | GalR3 conf 92 | HEK-CNG parental inactive
COc1ccc(S(=O)(=O)NCc2ccco2)cc1-c1nnc2c3ccccc3c(C)nn12	GalR3 antag 28 | GalR3 conf 15 | HEK-CNG parental inactive
Cc1cccc(Nc2nc(NCc3ccco3)c3ccccc3n2)c1	GalR3 antag 45 | GalR3 conf 54 | HEK-CNG parental 8.7
CCC(C)c1ccc(NC(=O)COC(=O)c2nc3nccc(C)n3n2)cc1 (stereo not given)	GalR3 antag 15 | GalR3 conf 14 | HEK-CNG parental inactive
COc1ccc(C(=O)NC2CCCN(Cc3ccccc3F)C2)c(OC)c1OC (stereo not given)	GalR3 antag 16 (no result: Hsp70 activator) | GalR3 conf inactive | HEK-CNG parental inactive
Cc1nn(C)c(C(=O)NCc2ccc(Cl)cc2)c1Cl	GalR3 antag 82 | GalR3 conf 100 | HEK-CNG parental inactive
CCC(=O)N1CCc2cc(S(=O)(=O)NCCC(=O)N3CCN(c4ccccc4)CC3)ccc21	none (no result: Hsp70 activator)
CCCC[C@@H]1C(=O)N2N=Cc3cc4ccccc4cc3[C@H]2N2N=Cc3cc4ccccc4cc3[C@@H]12	none (no result: Hsp70 activator, GalR3 antag, HIF act, FXN GAA850 act)
CC(CC(=O)Nc1ccc(Cl)c(S(=O)(=O)N2CCOCC2)c1)c1ccccc1 (stereo not given)	GalR3 antag 96 (no result: Hsp70 activator, HIF act) | GalR3 conf 120 | HEK-CNG parental inactive
CNC[C@H]1Oc2ccc(NC(=O)Nc3ccc4c(c3)OCO4)cc2C(=O)N([C@H](C)CO)C[C@@H]1C	GalR3 antag 15 (no result: Hsp70 activator, HIF act) | GalR3 conf inactive | HEK-CNG parental inactive
COc1cc(/C=C/C2=NNC(=O)CC2)cc(OC)c1OC	GalR3 antag 20 (no result: Hsp70 activator) | GalR3 conf 16 | HEK-CNG parental inactive
COc1cc2c(cc1OC)-c1cc(Nc3cccc(C)c3)nc(=O)n1CC2	GalR3 antag 53 (no result: Hsp70 activator) | GalR3 conf 59 | HEK-CNG parental inactive
Cc1ccc(S(=O)(=O)N(C)Cc2ccc(C(=O)N/N=C/c3ccc(OC(F)F)cc3OC(F)F)cc2)cc1	GalR3 antag 80 | GalR3 conf 28 | HEK-CNG parental inactive
COC(=O)COc1ccc(-c2ccccc2)cc1C=O	GalR3 antag 17 | GalR3 conf inactive | HEK-CNG parental inactive
O=C(CSc1nnc(-c2ccc(Cl)cc2)n1C1CCCCC1)NN=Cc1c(O)ccc2ccccc12	none (no result: Hsp70 activator, GalR3 antag, HIF act, FXN GAA850 act)

Bioassay records (PubChem)
